# Laboratory results: PubChem BioAssay AID1508619 (National Center for Advancing Translational Sciences (NCATS), 2020)
# Records with an inconclusive call do not appear. A number with no mark means an inactive call. Active and inactive are the calls of the source. The call rests on the fitted dose curve; in most records, active means well fitted inhibition curve with a large enough effect; inconclusive means small, poorly fitted or top-dose-only effect; inactive means no such curve, though single readings can be large or run the other way.
# Assay: Counterscreen qHTS for Identification of Calcium Integrin Binding Protein 1 (CIB1) Competitor
# Conditions: series mostly up to 114 µM; activity, negative = inhibition: at the top concentration
# Excerpt: Assay Provider: Ulhas P. Naik, PhD
# Sidney Kimmel Medical College
# Thomas Jefferson University, Philadelphia, PA
# Primary function of platelets is to maintain hemostasis. At the site of vascular injury, platelets adhere to adhesive proteins such as collagen and von Willebrand factor. Adherent platelets are activated and generate soluble platelet agonists such as thrombin, ADP and thromboxane A2. Following exposure of circulating platelets to these agonists, results in platelet shape change, granule secretion and activation of platelet integrin alphaIIb-beta3. Ligand binding to activated integrin alphaIIb-beta3 triggers outside-in signaling, leading to platelet aggregation, stabilization of platelet plug, and clot retraction. Upon atherosclerotic plaque rupture also causes platelet plug formation, which underlies a number of cardiovascular diseases such as myocardial infraction and stroke. A number of anti-platelet drugs such as aspirin, clopidogrel, prasugrel, vorapaxar, and eptifibatide are currently available to prevent the thrombotic complications. However, these anti-platelet agents have several limitations including inherent variability in individual responses, developing resistance, and serious bleeding side effects. For these reasons they are not suitable for long-term protection. Based on the experiences with current anti-platelet drugs, it appears that the most useful therapeutic approach is to intersect the secondary responses such as integrin outside-in signaling or recruitment of platelets by TxA2 and secreted ADP. Compounds, which can largely preserve the primary hemostatic function of platelets but inhibit secondary response will be most desired therapeutic agents for treatment of cardiovascular disease.
# CIB1 is a calcium integrin binding protein, which specifically interact with the alphaIIb subunit of integrin alphaIIb-beta3. Binding of CIB1 to alphaIIb regulates the outside-in signaling in platelets, which is needed for thrombus stabilization and thrombus growth. […] Therefore, we propose that discovery of a small molecule that can prevent the association of CIB1 and alphaIIb-beta3 will be a potential anti-platelet agent that can block the thrombus formation without undue effect on hemostasis.
# To develop fluorescence polarization (FP) assay using fluorescently labeled alphaIIb peptide and CIB1 protein. Using FP assay characterize the binding affinity, competitive inhibition, and acceptable Z factor (0.5 to1) in order to perform the HTS to identify small molecule compound that can prevent CIB1 binding to platelet integrin alphaIIb-beta3. Active compounds were re-acquired and validated using confirmatory and counterscreens (using 100 nM scrambled peptide).
# [1] Naik MU, Nigam A, Manrai P, et al. CIB1 deficiency results in impaired thrombosis: the potential role of CIB1 in outside-in signaling through integrin alpha IIb beta 3. J Thromb Haemost. 2009;7(11):1906-1914. doi:10.1111/j.1538-7836.2009.03581.
# SEQUENCE No. (1, 2, 3, etc.); […] (e.g., Cells, Incubation, Reagent, etc.); VALUE and DESCRIPTION.
# 1; Reagent; 3 uL; Protein or buffer (4/3x)
# 2; Compound; 46 nL; Control inhibitor / compound library
# 3; Time; 15 min; Room temperature incubation
# 4; Reagent; 1 uL; Fluorescent labeled peptide (4x)
# 5; Time; 1000 rpm; Centrifuge
# 6; Time; 15 min; Room temperature incubation
# 7; Detection; Ex 480/ Em 540; ViewLux Fluorescence Read
# NOTES (numbers refer to sequence above)
# 1; Protein Mixture: C1B1-GST (final concentrations of 1 uM). Buffer composition: 5 mM HEPES pH 7.4, 125 mM NaCl, 5 mM CaCl2, 0.01% Tween20.
# 2; Control Inhibitor: unlabeled peptide (final concentration range 17.4 nM to 572 uM). Compound Library final concentration range 18.3 nM to 114 uM.
# 3; Room temperature incubation.
# 4; Fluorescent Labeled Peptide: FITC-alphaIIb (final concentration of 100 nM). Sequence of Scrambled peptide: Acetyl-[…]-FITC (purity is 95.37%).
# 6; Room temperature incubation.
# […]
# On the % scale 0 is the no-effect control and ±100 the full control effect; potency means the concentration at half of the fitted maximal effect.
Structure (SMILES),"activity, negative = inhibition",Potency
N[C@@H](Cc1ccc(Oc2cc(I)c(O)c(I)c2)c(I)c1)C(=O)O,-9.7%,–
COC[C@H]1OC(=O)c2coc3c2[C@@]1(C)C1=C(C3=O)C2CCC(=O)[C@@]2(C)C[C@H]1OC(C)=O (stereo not given in full),-9.28%,–
CN(C)CCc1c[nH]c2cccc(O)c12,–,89.1 µM (active)
CCCCCCCCCCCCCCCC[N+](C)(C)C,4.61%,–
O=c1c(C2CC(c3ccc(-c4ccc(Br)cc4)cc3)Cc3ccccc32)c(O)sc2ccccc12 (stereo not given),88.6%,–
O=C1OC(c2ccc(O)c(S(=O)(=O)O)c2)(c2ccc(O)c(S(=O)(=O)O)c2)c2c(Br)c(Br)c(Br)c(Br)c21,42.2%,–
O=C1C(I)=CC(=C(c2cc(I)c(O)c(I)c2)c2ccccc2C(=O)O)C=C1I,334%,–
C[CH2][Hg][S]c1ccccc1C(=O)O,-2.63%,–
S=C(SSC(=S)N1CCCCC1)N1CCCCC1,19.7%,–
CC1=C(O)C(=O)C=C2C1=CC=C1[C@@]2(C)CC[C@@]2(C)[C@@H]3C[C@](C)(C(=O)O)CC[C@]3(C)CC[C@]12C,–,44.7 µM (active)
Cc1ccc([N+](=O)[O-])[c]2c1[O][Hg]2,131%,–
CN(C)C(=S)SSC(=S)N(C)C,1.45%,–
CC(=O)[O][Hg][c]1ccccc1,130%,–
O=c1oc2ccccc2c(O)c1C(CC(O)c1ccc(-c2ccc(Br)cc2)cc1)c1ccccc1 (stereo not given),79.8%,–
COc1nn(CSP(=S)(OC)OC)c(=O)s1,-8.92% [at 229 µM],–
